Data as given in ChEMBL document CHEMBL4513216, “Probing the Open Global Health Chemical Diversity Library for Multistage-Active Starting Points for Next-Generation Antimalarials” (ACS Infect Dis, 2020).
The whole screen tested about 65,000 compounds, of which about 2,100 (3.2%) showed an effect of 50% or more. The median lay at about -52%. This is one part of a sample in which strong results are shown more often than they occur.

The compounds below were run on Plasmodium falciparum (assay: Screen against P. falciparum Asexual Blood Stage (ABS), at 5uM). Conditions: tested at 5 uM.
Assay type: functional, Dd2
`COc1ccc(C(=O)C2CCCN(CCc3ccccc3)C2)c(OC)c1` (stereo unspecified) gave an INHIBITION of 71.8%.
For `COc1ccc(F)cc1C(=O)C1CCCN(Cc2ccc(C)s2)C1` (stereo unspecified), the INHIBITION was 17%.
`CN(C)C(=O)[C@@H]1C[C@@H]2CCN(Cc3ccncc3)C[C@@H]2O1` showed an INHIBITION of -19.3%.
Work on `Cc1cccc(CN2C(=O)C[C@H]3[C@@H]2CCN3Cc2ccccn2)n1` yielded an INHIBITION of -22.5%.
Compound `Nc1ncccc1CN1C[C@H]2OC(=O)N(Cc3ccccn3)[C@H]2C1` has an INHIBITION of -117%.
For `c1cnc(NC[C@H]2OC[C@@H]3CCN(Cc4nccs4)C[C@@H]32)nc1`, the INHIBITION was -52.4%.
`CCC[C@H]1CN(S(=O)(=O)c2c(C)noc2C)C[C@@H]1N` showed an INHIBITION of 82.5%.
For `COCCN(C)C[C@@H]1CCC[C@@H]2CN(Cc3ccc(OC)nc3)C[C@@H]21`, the INHIBITION was 79.6%.
For `c1cncc(OC[C@@]23CCC[C@@H]2CN(C2CCOCC2)C3)c1`, the INHIBITION was 3.99%.
`COCCN(Cc1ccccc1Cl)c1nc(CCN)nc2ccccc12` gave an INHIBITION of 89.5%.
With `CCn1ccnc1CN1CCCC1C(=O)Nc1nccs1` (stereo unspecified) the INHIBITION was 85%.
`O=C(NCC1CC1)[C@H]1C[C@@H]2[C@@H](C1)OCCN2Cc1cccnc1` was tested, and the INHIBITION was -29.4%.
`O=C1CC2(CCN(Cc3ccoc3)C2)CN1c1cncnc1` (stereo unspecified) showed an INHIBITION of -51.3%.
`CC(C)Nc1ccc2nc(C3CCNCC3)nn2c1` gave an INHIBITION of -54.1%.
In the case of `CN(C)C[C@]12COC[C@H]1CN(Cc1ccccn1)C2`, the INHIBITION is reported as -39.8%.
Compound `CCC(O)CN1CCN(C(=O)Cc2ccc(C)nc2)CC1` (stereo unspecified) has an INHIBITION of 36.3%.
With `Cc1noc(C)c1CN1CCCC2(CCN(C(=O)NC3CC3)C2)C1` (stereo unspecified) the INHIBITION was -183%.
`Cc1ccsc1CNCC1CCCN1c1cccnn1` (stereo unspecified) was tested, and the INHIBITION was 78.8%.
`NC1CCCCN(Cc2cc(-c3ccccc3OC(F)(F)F)no2)C1` (stereo unspecified) gave an INHIBITION of 71.1%.
`COC(=O)c1ccc(C2SCC(=O)Nc3c2cnn3C2CCCC2)cc1` (stereo unspecified) was tested, and the INHIBITION was -86.9%.
`Clc1cccc2c3c([nH]c12)CCN(Cc1cc2n(n1)CCNC2)C3` was tested, and the INHIBITION was 79.1%.
`CCS(=O)(=O)N1CCC2(C1)C(=O)N(C)CCN2Cc1ccncc1` (stereo unspecified) was tested, and the INHIBITION was -177%.
Work on `CC(c1ccc(F)cc1)N1CCN(Cc2ccc(C#N)cc2)CC1` (stereo unspecified) yielded an INHIBITION of -14.8%.
`O=C(CCc1ccsc1)N1CCC(C(=O)O)(c2ccccc2)CC1` was tested, and the INHIBITION was -103%.
With `CN(C[C@H]1CN2CC[C@H]1C[C@@H]2CNC(=O)c1ccco1)c1ccccc1` the INHIBITION was 71.2%.
`O=C(C1CCC1)N1CCC2(CC1)OCCO2` showed an INHIBITION of -22.7%.
`O=C(c1cccnc1)N1C[C@@H]2OCCN(CCN3CCCC3)[C@@H]2C1` showed an INHIBITION of -134%.
For `O=S1(=O)CCC(n2cc(C3=CCN(CCn4cccc4)CC3)cn2)C1` (stereo unspecified), the INHIBITION was -22.4%.
`COc1cc(C2SCC(=O)Nc3ccsc32)cc(OC)c1OC` (stereo unspecified) gave an INHIBITION of -0.914%.
For `CC[C@@H]1N(Cc2ccccn2)CCC[C@]12CCC(=O)N2CCOC`, the INHIBITION was -116%.
In the case of `CN(Cc1ccco1)[C@@H]1CN(Cc2ccsc2)C[C@@H]2CCCO[C@@H]21`, the INHIBITION is reported as 76%.
For `CN1CCCC(c2cccc(-c3cccc(F)c3)n2)C1` (stereo unspecified), the INHIBITION was 74%.
With `COc1cc(CNC(C)Cn2cccn2)cc2c1OCCO2` (stereo unspecified) the INHIBITION was -31%.
Compound `O=C(c1nc(=O)[nH]c2ccccc12)N1CCCC2(CCNC2)C1` (stereo unspecified) has an INHIBITION of -74.6%.
`CC1(C)CN(C(CNC2=NCCN2)c2ccc(Cl)cc2)CCO1` (stereo unspecified) showed an INHIBITION of 83%.
`Cc1cnc(N2C[C@H]3CCN(CC4CC4)C[C@@H]3C2)nc1` was tested, and the INHIBITION was 40.6%.
For `CC(O)c1cccc(Nc2nc(NCCO)c3ccccc3n2)c1` (stereo unspecified), the INHIBITION was 89.4%.
In the case of `Cn1cc(CN2CC[C@]3(C[C@H](Oc4ccccn4)CO3)C2)cn1`, the INHIBITION is reported as -20.3%.
In the case of `CC(=O)C1(c2ccccc2)CCN(C(=O)c2ccc3nnnn3c2)CC1`, the INHIBITION is reported as -106%.
Work on `Cc1ccc(N2CCO[C@H]3CN(Cc4ccncc4)C[C@H]32)nn1` yielded an INHIBITION of -111%.
`CCCN(CC)c1cc(C2CCNCC2)nc(C)n1` gave an INHIBITION of -70.1%.
`CCC1CN(CC(=O)NCCN(CC)CC)c2ccccc2S1` (stereo unspecified) was tested, and the INHIBITION was 76.7%.
For `CCc1ccccc1Nc1noc2c1CN(C(=O)CCOC)CC2`, the INHIBITION was 85.1%.
`CN1CCC(N(Cc2ccco2)S(=O)(=O)c2cc(Br)ccc2Br)CC1` gave an INHIBITION of 76.2%.
For `O=C(c1ccc[nH]1)N1CCC2(CCCN2Cc2cccnc2)CC1`, the INHIBITION was -9.26%.
`Cc1ccc2c(c1)C(N(C)C)CC21CCN(CCO)CC1` (stereo unspecified) gave an INHIBITION of 74.8%.
`O=C1[C@H]2CN(Cc3cccs3)C[C@H]2CN1c1cncnc1` gave an INHIBITION of -85.7%.
`c1cncc(N2CC[C@@H]3CN(CC4CC4)C[C@@H]3C2)c1` was tested, and the INHIBITION was 6.94%.
Work on `COC[C@H]1CCC[C@]12CN(Cc1cccc(C)n1)CCO2` yielded an INHIBITION of -25.5%.
`CCNc1ccnc(CN2CCCC2C(=O)Nc2nccs2)c1` (stereo unspecified) was tested, and the INHIBITION was 95.1%.
`CSc1nccc(N2CCN(C)C3(CCNC(=O)CC3)C2)n1` (stereo unspecified) was tested, and the INHIBITION was -69.1%.
Work on `Cc1cccc(CN2CC[C@@H]3[C@@H]2CCN3C(=O)c2cnoc2C)n1` yielded an INHIBITION of -26.9%.
`CCOc1ccccc1CNCC1CCN(CC(C)O)CC1` (stereo unspecified) was tested, and the INHIBITION was 75.9%.
For `Cc1ncsc1CN1C[C@@H](OCc2ccncc2)[C@H]2OCCC[C@H]21`, the INHIBITION was -190%.
In the case of `OC(CNCc1ccccc1C(F)(F)F)c1ccccc1` (stereo unspecified), the INHIBITION is reported as 82.4%.
Work on `COc1ccccc1CC(=O)N1CCN(Cc2ccco2)C[C@@H]1C` yielded an INHIBITION of -101%.
`CN1CCN(c2ccccc2NC(=O)NCCc2ccccc2)CC1` was tested, and the INHIBITION was 83.9%.
With `COc1cc(OC)cc(C2SCC(=O)Nc3ccsc32)c1` (stereo unspecified) the INHIBITION was -38.5%.
For `CCCS(=O)(=O)N1CCN(CCOC)c2nc(C)ccc2C1`, the INHIBITION was -87%.
For `O=C1Nc2ccccc2C12CCN(Cc1nccs1)CC2`, the INHIBITION was -15.8%.
Compound `CC(C)C(=O)N1CCCC2(CCCN2Cc2cccnc2)C1` (stereo unspecified) has an INHIBITION of -13.9%.
Work on `Clc1ccccc1C1(c2ccnc(-c3ccncc3)n2)CCNCC1` yielded an INHIBITION of 83.6%.
`CN(C)[C@@H]1CN(C(=O)Cc2ccc(F)cc2)[C@@H]2CCCO[C@H]12` showed an INHIBITION of -29.9%.
Compound `CO[C@@H]1CCN(Cc2ccoc2)C[C@@H]1Cc1ccccc1` has an INHIBITION of 89%.
With `Cc1cc(Cc2cccc(C(F)(F)F)c2)cc(C2CCCNC2)n1` (stereo unspecified) the INHIBITION was 93.9%.
Compound `Cc1ccc(-n2cnnn2)cc1NCC(=O)Nc1cc(F)ccc1F` has an INHIBITION of 72.3%.
`O=C(Nc1ccccc1)[C@H]1C[C@H]2CN(Cc3cccnc3)C[C@@H]1O2` gave an INHIBITION of -15%.
In the case of `Cc1ncc2c(c1CNC(=O)C1(C)CCCCO1)CCNC2` (stereo unspecified), the INHIBITION is reported as -63.8%.
For `O=C(C1CCC1)N1CCN(Cc2cccnc2)[C@H]2CS(=O)(=O)C[C@H]21`, the INHIBITION was -17.6%.
For `COCCN1C[C@@H]2[C@@H](OC)CCN(Cc3cccc(C)n3)[C@@H]2C1`, the INHIBITION was -1.19%.
Work on `NCC1CCN(c2nc(C3CCCC3)nc3c2CCNCC3)C1` (stereo unspecified) yielded an INHIBITION of 93.5%.
In the case of `O=C(C1CCCO1)N1CCC2(CC1)CNCCO2` (stereo unspecified), the INHIBITION is reported as -75.2%.
`CC(C)(C)c1cc(=O)[nH]c(C2(N)CCCC2)n1` gave an INHIBITION of -59.9%.
`O=C1NC2(CCNCC2)CC1c1ccccc1` (stereo unspecified) gave an INHIBITION of -129%.
Compound `CSc1ccccc1C(=O)C1CCCN(Cc2cc(C(C)C)[nH]n2)C1` (stereo unspecified) has an INHIBITION of -93.2%.
`O=C(c1ccoc1)N1CCO[C@@H]2CNC[C@@H]21` was tested, and the INHIBITION was -14.6%.
With `COCCCNC(=O)c1cn(C(C)(C)C)c2ncccc12` the INHIBITION was -71.7%.
`COC(=O)c1ccc(C2SCC(=O)Nc3c2cnn3C(C)(C)C)cc1` (stereo unspecified) was tested, and the INHIBITION was -53.3%.
`CC(C)(O)c1cn(C[C@H]2C[C@@H]3CCN2C[C@@H]3C(=O)N2CCOCC2)nn1` showed an INHIBITION of -62.4%.
Work on `Cc1cc(C)nc(C2CCCNC2)n1` (stereo unspecified) yielded an INHIBITION of -66.3%.
`Cc1nc(COC[C@@H]2CC[C@H]3NCC[C@H]3O2)cs1` gave an INHIBITION of -46.5%.
Compound `O=S(=O)(C1CC1)N1CCC2(CC1)CN(Cc1ccccn1)CCO2` has an INHIBITION of -110%.
`Cn1cc(C2SCC(=O)Nc3c2c(=O)[nH]n3C2CCOCC2)cn1` (stereo unspecified) showed an INHIBITION of -57.4%.
`Cc1cnc(N2CCOC3(CCCN(CC(=O)N(C)C)C3)C2)nc1` (stereo unspecified) was tested, and the INHIBITION was -6.47%.
Work on `COCCn1cncc1Cn1ncc2ccccc2c1=O` yielded an INHIBITION of -74.4%.
With `CCN(C)c1nccc(N2CCN[C@H]3CS(=O)(=O)C[C@H]32)n1` the INHIBITION was -58.4%.
For `Cc1nc(CN2CCOCC3(CCN(c4ncccn4)C3)C2)cs1` (stereo unspecified), the INHIBITION was -42.9%.
Work on `Cc1n[nH]c2c1C(c1ccsc1)SCC(=O)N2` (stereo unspecified) yielded an INHIBITION of -110%.
`COc1ccc(C2SCC(=O)Nc3n[nH]cc32)c(OC)c1OC` (stereo unspecified) showed an INHIBITION of -164%.
`Cc1cccc(CN2C[C@@H]3CCCO[C@@H]3[C@H](NS(C)(=O)=O)C2)n1` gave an INHIBITION of -63.9%.
Work on `Cc1ccccc1CNCC(O)c1ccc(OC(C)C)cc1` (stereo unspecified) yielded an INHIBITION of 92.4%.
Compound `Cc1ccc2[nH]c(CN(C)Cc3n[nH]c4c3CCC4)nc2c1` has an INHIBITION of 82.3%.
In the case of `COc1cccc([C@@H]2CCN(Cc3cccc(C)n3)C[C@H]2O)c1`, the INHIBITION is reported as -29.5%.
Work on `COc1cccc(CN2CCC(CO)(Cc3ccc(Cl)cc3)CC2)c1O` yielded an INHIBITION of 89.5%.
`CC(C)[C@H](N)C(=O)N1CCSc2ccccc2C1` was tested, and the INHIBITION was 73.7%.
`N#Cc1ccc(NCCc2n[nH]c(=O)[nH]2)cc1Cl` gave an INHIBITION of -36.1%.
`CN1CCC(N(C)C[C@H]2CC[C@@H](Cc3ccc4occc4c3)O2)CC1` showed an INHIBITION of 85.8%.
With `Fc1cccc(CN2CCC(c3cc4ncccc4cn3)CC2)c1F` the INHIBITION was 89.4%.
With `O=C(Cc1csc(-c2ccco2)n1)N1CCN(CCO)CC1` the INHIBITION was -30.8%.
`CCN1CCC2(CC1)CN(CCO)c1ccccc12` gave an INHIBITION of -30.2%.
For `O=C(NC1CC1)[C@H]1C[C@H]2OCC[C@H]2N(Cc2cccnc2)C1`, the INHIBITION was -76.1%.
